Results taken from PubChem BioAssay AID1851 (National Center for Advancing Translational Sciences (NCATS), 2009).
The whole screen tested about 16,000 compounds, of which about 5,700 (36%) were called active. Roughly 24% stayed inconclusive and do not appear here. The call rests on the fitted dose curve; in most records, active means well fitted curve in the direction sought with a large enough effect; inconclusive means small, poorly fitted or top-dose-only effect, or effect the other way; inactive means no such curve, though single readings can be large or run the other way. This is one part of the list.

Biological target: Cytochrome P450 1A2 (Homo sapiens) (UniProt P05177)
Assay: Cytochrome panel assay with activity outcomes
Conditions: recombinant CYP, pro-luciferin dealkylation, luminescence, p450-cyp1a2; series mostly up to 57.1 µM
On the % scale 0 is the no-effect control and ±100 the full control effect.

Chain of Cytochrome P450 1A2 (Homo sapiens) (P05177 whole entry, looked up): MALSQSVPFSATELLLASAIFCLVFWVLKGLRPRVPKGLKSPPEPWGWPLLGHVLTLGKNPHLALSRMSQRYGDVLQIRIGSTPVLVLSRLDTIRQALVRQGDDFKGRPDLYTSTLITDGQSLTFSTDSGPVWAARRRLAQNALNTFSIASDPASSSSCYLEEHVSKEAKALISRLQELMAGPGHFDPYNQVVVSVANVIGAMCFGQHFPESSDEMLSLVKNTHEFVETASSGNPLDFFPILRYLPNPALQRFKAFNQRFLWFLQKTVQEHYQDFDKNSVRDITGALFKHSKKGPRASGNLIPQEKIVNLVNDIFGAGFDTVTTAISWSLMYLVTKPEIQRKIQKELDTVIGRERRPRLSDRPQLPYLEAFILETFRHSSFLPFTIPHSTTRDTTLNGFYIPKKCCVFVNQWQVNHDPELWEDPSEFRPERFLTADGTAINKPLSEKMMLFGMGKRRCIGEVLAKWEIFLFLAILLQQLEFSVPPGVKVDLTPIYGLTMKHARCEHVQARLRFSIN

Structure (SMILES) | AC50 | activity, negative = inhibition
N[C@H](CCC(=O)N[C@H](CSN=O)C(=O)NCC(=O)O)C(=O)O | inactive | –
CN1C[C@H](c2ccccc2)C(O)([C@]2(c3ccccc3)CN(C)C[C@@H](c3ccccc3)C2=O)[C@H](c2ccccc2)C1 (stereo partly specified) | – | -5.45% [at 11.4 µM] (inactive)
[N-]=[N+]=NC[C@@H]1O[C@@H](n2cnc3c(N)ncnc32)[C@@H]2O[C@@H]21 | – | -13.8% [at 11.4 µM] (inactive)
Cn1c(C(=O)Nc2ccccc2)cc2sccc21 | 8.91 µM (active) | –
O=C(O)CCC(=O)N1CCOc2ccc(Cl)cc21 | inactive | –
CC[C@@H]1OC(=O)[C@H](C)[C@H](O[C@@H]2C[C@](C)(OC)[C@H](O)[C@H](C)O2)[C@H](C)[C@H](O[C@@H]2O[C@@H](C)C[C@@H](N(C)C)[C@@H]2O)[C@](C)(O)C[C@H](C)C(=O)[C@H](C)[C@H](O)[C@]1(C)O | inactive | –
CC(=O)Nc1ccc(N2CCCCC2)cc1 | 14.1 µM (active) | –
CN(c1ccc(C(=O)NCC2CCCO2)cc1)S(=O)(=O)c1ccccc1 (stereo unspecified) | inactive | –
O=CN1CCN(C[C@H](O)CN2CCCCC2)CC1 | – | -17.6% [at 2.29 µM] (inactive)
CC1(C)CC(=O)C/C(=N/NC(=O)CCCOc2ccc(Cl)cc2Cl)C1 | 15.8 µM (active) | –
Cc1ccc(-n2nnnc2SCC(=O)NNC(=O)c2ccco2)c(C)c1 | inactive | –
CC(C)CNc1nc(N)[nH]c(=O)c1NC=O | – | -20.7% [at 11.4 µM] (inactive)
CC(=O)OC[C@@H]1O[C@H](CCO/N=C(\C)CCC(=O)OC[C@@H]2O[C@H](C#Cc3ccccc3)C=C[C@@H]2Oc2ccc(C)cc2)C=C[C@@H]1OC(C)=O | – | -1.59% [at 11.4 µM] (inactive)
CS(=O)(=O)N1CCC[C@@]2(CCN(c3ccncc3)C2)C1 | inactive | –
O=C(C(Cc1ccccc1)N1C(=O)C2C3CCC(C3)C2C1=O)N1CCCCC1 (stereo unspecified) | inactive | –
CC(=O)N1CCN(c2nc(C)nc3sc4c(c23)CCC(C)C4)CC1 (stereo unspecified) | 15.8 µM (active) | –
CN(NC(=O)NN)c1ncc(C(F)(F)F)cc1Cl | 14.1 µM (active) | –
COc1ccc2[nH]cc(CCNc3nc(-c4ccccc4OC)nc4ccccc34)c2c1 | 6.31 µM (active) | –
Cc1ccc(Nc2nnc(-c3ccc4c(c3)OCO4)o2)c(C)c1 | 2.51 µM (active) | –
c1ccc(C[C@@H](Nc2cccnc2)c2ccccc2)cc1 | 0.2 µM (active) | –
COc1ccc(C(=O)Nc2cc(Cl)ccc2OC(=O)c2ccc(OC)cc2)cc1 | 10 µM (active) | –
O=Nc1c(O)n(Cc2ccc(Cl)cc2)c2ccccc12 | 14.1 µM (active) | –
N#Cc1cccc(-c2ccc3ncnc(NCc4cccs4)c3c2)c1 | 0.1 µM (active) | –
CN1CCN(c2nc(-c3cccc(C#N)c3)nc3ccccc23)CC1 | 1.58 µM (active) | –
O=C(CCn1nc(-c2ccc(Cl)cc2)ccc1=O)N1CCOCC1 | inactive | –
N[C@@H](CO)C(=O)O | inactive | –
